Growth data for 13 compounds are collected here from PubChem BioAssay (NCI).

Some test systems named below: SR leukemia; RPMI-8226 leukemia; OVCAR-8 ovarian; OVCAR-5 ovarian; OVCAR-4 ovarian; SK-OV-3 ovarian; IGROV1 ovarian; OVCAR-3 ovarian; HS 578T breast; NCI/ADR-RES ovarian.
Common to all, as to experiment: NCI-60 one-dose screen, 48 h (100 = growth as untreated, 0 = no growth, -100 = all killed)
Holding throughout (conditions): 10 µM unless noted

About 83,000 compounds went through this panel and 20% of them were active in at least one assay; those are over-represented in the sample as a whole.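 Values shown are percent growth following 48 h exposure of cells in 96-well plates to a single concentration of compound; below 10 was considered active.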 A number with no mark means an inactive call. Activity calls are given as the source filed them.

As to `N#CSCC1CC(O)(c2ccccc2)CC(c2ccc(F)cc2)O1` (stereo not given), the growth was -29.6% (active) with SR leukemia; -22.4% (active) in the experiment on RPMI-8226 leukemia; 10.3% in the experiment with OVCAR-8 ovarian; 85.6% in the experiment on OVCAR-5 ovarian; 26.1% with OVCAR-4 ovarian; 52.7% with SK-OV-3 ovarian. In addition, the growth is 51.1% with IGROV1 ovarian, -79.3% (active) with OVCAR-3 ovarian, -22.7% (active) with HS 578T breast and -3.67% (active) in the experiment on NCI/ADR-RES ovarian.

For the compound `COc1ccc(C/C(C)=C(/c2ccc(OCCN(C)C)cc2)c2ccc(OC(=O)NCc3ccccc3)cc2)cc1`, the growth with SR leukemia was -46% (active); in the experiment with RPMI-8226 leukemia, 32.9%; in the experiment on OVCAR-8 ovarian, 77.4%; in the experiment on OVCAR-5 ovarian, 92%; with OVCAR-4 ovarian, 78.4%; with SK-OV-3 ovarian, 81.4%. Also, the growth in the experiment with IGROV1 ovarian is 85.3%; in the experiment on OVCAR-3 ovarian it was 63.9%; in the experiment with HS 578T breast, 56.2%; in the experiment on NCI/ADR-RES ovarian, 77.2%.

As for `CNc1nnc2n(-c3ccccc3)c(=O)c3cnn(-c4ccccc4)c3n12`, the growth is 65.2% in the experiment with SR leukemia; 85.3% in the experiment with RPMI-8226 leukemia; 95.7% in the experiment with OVCAR-8 ovarian; 99.3% with OVCAR-5 ovarian; 107% in the experiment on OVCAR-4 ovarian; 68.4% in the experiment with SK-OV-3 ovarian. Also, the growth with IGROV1 ovarian was 94.8%; in the experiment with OVCAR-3 ovarian it was 104%; in the experiment with HS 578T breast it was 97.4%; in the experiment with NCI/ADR-RES ovarian it was 96.6%.

Consider `Cn1cc(-c2csc(-c3cn(C(=O)OC(C)(C)C)c4ccc(Br)cc34)n2)c2ccnc(Cl)c21`, for which the growth is 39.2% with SR leukemia; 79.4% in the experiment with RPMI-8226 leukemia; 59.8% in the experiment with OVCAR-8 ovarian; 105% in the experiment on OVCAR-5 ovarian; 65.3% in the experiment with OVCAR-4 ovarian; 82.8% in the experiment with SK-OV-3 ovarian. Besides, the growth was 89.1% in the experiment with IGROV1 ovarian, 97.3% in the experiment with OVCAR-3 ovarian, 2.06% (active) in the experiment with HS 578T breast and 71.8% in the experiment with NCI/ADR-RES ovarian.

Consider `COC12C=C/C(=C(/C(=O)OCc3ccncc3)C(=O)CCCCCCCCC3(OC)C=C/C(=C(/C(=O)OCc4ccncc4)C(=O)CCCCCCCC1)O3)O2`, for which the growth in the experiment with SR leukemia was -16.2% (active); with RPMI-8226 leukemia, -24.7% (active); in the experiment with OVCAR-8 ovarian, 14.7%; in the experiment with OVCAR-5 ovarian, -20.7% (active); in the experiment with OVCAR-4 ovarian, -2.29% (active); in the experiment with SK-OV-3 ovarian, 40.1%. The growth in the experiment with IGROV1 ovarian is -32.2% (active); in the experiment with OVCAR-3 ovarian, -74.3% (active); in the experiment on HS 578T breast it was 34.6%; in the experiment on NCI/ADR-RES ovarian, 5.85% (active).

In the case of `N=C(N)c1ccc(-c2ccc(-c3ccccc3)o2)cc1`, the growth in the experiment with SR leukemia is -29.3% (active); with RPMI-8226 leukemia, -36.7% (active); with OVCAR-8 ovarian, -59.3% (active); with OVCAR-5 ovarian, -10.9% (active); with OVCAR-4 ovarian, -4.49% (active); with SK-OV-3 ovarian, -18.3% (active). Moreover, the growth in the experiment on IGROV1 ovarian was -25.7% (active); in the experiment on OVCAR-3 ovarian, -38.4% (active); in the experiment with HS 578T breast, -18.1% (active); in the experiment on NCI/ADR-RES ovarian it was -5.17% (active).

For the compound `COc1ccc(Nc2ncc(Br)c(NCCCNC(=O)c3cccs3)n2)cc1`, the growth is 31.5% with SR leukemia; 27.3% in the experiment on RPMI-8226 leukemia; 32.7% in the experiment on OVCAR-8 ovarian; 60.6% with OVCAR-5 ovarian; 57.7% with OVCAR-4 ovarian; 49.2% with SK-OV-3 ovarian. Also, the growth in the experiment on IGROV1 ovarian was 21%; in the experiment on OVCAR-3 ovarian it was 26.6%; in the experiment with HS 578T breast it was 30.9%; in the experiment with NCI/ADR-RES ovarian, 46.5%.

On to `CSc1oc(C)nc1[P+](c1ccccc1)(c1ccccc1)c1ccccc1`, for which the growth in the experiment on SR leukemia was 30.6%; in the experiment on RPMI-8226 leukemia it was 6.31% (active); with OVCAR-8 ovarian, 60.1%; in the experiment on OVCAR-5 ovarian, 83.1%; in the experiment with OVCAR-4 ovarian, 34.6%; with SK-OV-3 ovarian it was 57.7%. For the same compound, the growth in the experiment with IGROV1 ovarian was 60.6%; in the experiment with OVCAR-3 ovarian, 36.9%; with HS 578T breast it was 55%; in the experiment with NCI/ADR-RES ovarian, 106%.

On to `Cc1c(-c2ccc(O)cc2)n(Cc2ccc(OCCN3CCCCCC3)cc2)c2ccc(O)cc12`, for which the growth with SR leukemia is 1.53% (active); in the experiment with RPMI-8226 leukemia it was 57.5%; in the experiment on OVCAR-8 ovarian, 84.7%; with OVCAR-5 ovarian, 87.9%; in the experiment on OVCAR-4 ovarian it was 78.1%; in the experiment on SK-OV-3 ovarian, 81.3%. For the same compound, the growth in the experiment with IGROV1 ovarian was 85.7%; in the experiment on OVCAR-3 ovarian it was 85.1%; in the experiment with HS 578T breast, 68.4%; in the experiment with NCI/ADR-RES ovarian, 85.7%.

Consider `COCCn1cc(-c2nc(-c3cc4cccnc4[nH]3)cs2)c2cc(OC)ccc21`, for which the growth was 2.96% (active) in the experiment on SR leukemia; 27.1% in the experiment with RPMI-8226 leukemia; 25.3% with OVCAR-8 ovarian; 26.3% in the experiment with OVCAR-5 ovarian; 15.6% in the experiment with OVCAR-4 ovarian; 21% in the experiment with SK-OV-3 ovarian. Moreover, the growth is 24.5% with IGROV1 ovarian, 27.6% with OVCAR-3 ovarian, -4.1% (active) in the experiment on HS 578T breast and 28.5% in the experiment with NCI/ADR-RES ovarian.

On to `COC1/C=C/OC2(C)Oc3c(C)c(O)c4c(O)c(c(/C=N/Nc5ccc([N+](=O)[O-])cc5[N+](=O)[O-])c(O)c4c3C2=O)NC(=O)C(C)=C/C=C/C(C)C(O)C(C)C(O)C(C)C(OC(C)=O)C1C` (stereo not given), for which the growth with SR leukemia was 7.02% (active); with RPMI-8226 leukemia it was 7.67% (active); with OVCAR-8 ovarian, 27.3%; with OVCAR-5 ovarian, 48.3%; in the experiment with OVCAR-4 ovarian, 35%; with SK-OV-3 ovarian it was 112%. Also, the growth with IGROV1 ovarian is 28.5%; in the experiment with OVCAR-3 ovarian, -42.1% (active); with HS 578T breast it was 20%; with NCI/ADR-RES ovarian, 76.7%.

As for `CCN(CC)CCn1c2ccc(OC)cc2c2sc3cc(OC)ccc3c(=O)c21`, the growth with SR leukemia was 1.43% (active); in the experiment with RPMI-8226 leukemia, 11.8%; in the experiment with OVCAR-8 ovarian, 30%; in the experiment on OVCAR-5 ovarian it was 37.1%; with OVCAR-4 ovarian it was 37.7%; in the experiment with SK-OV-3 ovarian it was 56.5%. Further, the growth in the experiment on IGROV1 ovarian was 14.5%; in the experiment with OVCAR-3 ovarian it was 31.5%; with HS 578T breast, 46.1%; in the experiment on NCI/ADR-RES ovarian, 23%.

As to `O=c1c2ccccc2n2cnc3ccc(Cl)c1c32`, the growth in the experiment with SR leukemia was 44.9%; in the experiment with RPMI-8226 leukemia, 98.6%; with OVCAR-8 ovarian, 78.1%; with OVCAR-5 ovarian, 81.6%; in the experiment on OVCAR-4 ovarian, 82.6%; in the experiment on SK-OV-3 ovarian it was 69.8%. The growth with IGROV1 ovarian was 55.5%; in the experiment on OVCAR-3 ovarian it was 85.2%; with HS 578T breast, 84.8%; in the experiment on NCI/ADR-RES ovarian it was 86.7%.
